HPGD block – blocks human HPGD enzyme activity; P15428; 150,000 compounds, 4.3% hits; Potency, µM, most hits filed as inhibitors; purified HPGD, NADH fluorescence kinetic, PGE2 substrate; AID 894; active = well fitted inhibition curve with a large enough effect, not every such curve was filed as active; inconclusive = small, poorly fitted or top-dose-only effect, or another doubt; inactive = no such curve, though single readings can be large or run the other way
Target sequence (P15428 whole entry, looked up): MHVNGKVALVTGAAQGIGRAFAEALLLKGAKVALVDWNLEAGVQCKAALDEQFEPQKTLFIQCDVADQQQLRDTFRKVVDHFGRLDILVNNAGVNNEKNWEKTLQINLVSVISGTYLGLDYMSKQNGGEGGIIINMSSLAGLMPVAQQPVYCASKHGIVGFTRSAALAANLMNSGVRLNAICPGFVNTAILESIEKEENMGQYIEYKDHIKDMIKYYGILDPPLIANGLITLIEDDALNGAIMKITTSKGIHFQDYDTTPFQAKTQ
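20 nM HPGD preincubated 15 min at room temperature with compound in 50 mM Tris-HCl pH 8, 0.01% Tween 20. Started with 1 mM NAD+ and 30 uM prostaglandin E2; NADH fluorescence (360/450 nm) read 5 times over 30-s intervals, last minus first.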
HTT aggregate – inhibitors of mutant huntingtin aggregate formation in PC12 cells; PC12 HttQ103-GFP aggregates, Acumen cytometry, 40 h; Potency, µM (series often up to 46.1 µM), most hits filed as inhibitors; 220,000 compounds, 1.1% hits; note: nearly all actives have a fitted effect of over 60% in size
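Huntingtin Q103 exon 1–GFP aggregates in induced PC12 cells (100 nM tebufenozide) were quantified by cytometry from lysates, with compounds dosed in titration.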
HTT cytoprotect – cytoprotection in Huntington HTT-Q103 PC12 cell model | 230,000 compounds, 0.14% hits | Potency, µM (titrated, usually from 56.4 µM), actives largely listed as activators | PC12 HTT-Q103 induced, cytoprotection, ATP luminescence, 40 h | AID 1471; note: nearly all actives have a fitted effect of over 45% in size
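Cells were plated at 1500 per well in phenol red-free DMEM with 5% equine and 5% calf serum. Tebufenozide (100 nM final) and compounds were added, then ATPlite reagent, and luminescence was read.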
RGS12 GoLoco inh – blocks human Gai1 binding to RGS12 GoLoco peptide, red readout. Potency, µM (top dose mostly 61.6 µM), usual class: inhibitors. Gai1:RGS12 GoLoco peptide FP, rhodamine, 10 min. P63096. 230,000 compounds, 0.44% hits; active = well fitted inhibition curve with a large enough effect, not every such curve was filed as active; inactive = no such curve, though single readings can be large or run the other way; note: nearly all actives have a fitted effect of over 30% in size
ALDH1A1 block – inhibitors of human aldehyde dehydrogenase 1A1; Potency, µM (doses to about 75.3 µM), most hits filed as inhibitors; P00352; Purified ALDH1A1, NADH fluorescence, propionaldehyde substrate; 220,000 compounds, 7.3% hits; active = well fitted inhibition curve with a large enough effect, not every such curve was filed as active; inconclusive = small, poorly fitted or top-dose-only effect, or another doubt; inactive = no such curve, though single readings can be large or run the other way
PNC inhibitor – inhibitors of perinucleolar compartment assembly; PC3M PTB-GFP, PNC prevalence imaging, 16 h; stronger effect = lower value; activity change (PNC), negative = inhibition, % at 10 µM; 140,000 compounds, 3.1% hits; AID 2417;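 active = readout at or below -70, meaning at least 70% loss of cells showing the perinucleolar compartment, a nuclear body marking cancer cells; inconclusive = readout between -30 and a set limit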
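Compounds are pinned in duplicate onto adhered PC3M cells stably expressing GFP-tagged PTB and incubated 16 h at 37 C. Cells are then fixed, nuclei stained with Hoechst, and PNC-positive cells counted.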
Each line names hits and unclear results; the compound was inactive in the other large screens. A selection: hits, their analogues and other compounds. The true share with any hit is near 11%. Unless noted, calls come from the whole dose curve; as a rule, active = well fitted curve in the direction sought with a large enough effect; inconclusive = small, poorly fitted or top-dose-only effect, or another doubt; inactive = no such curve, though single readings can be large; an effect the other way counts as inactive or inconclusive.

Cc1ccc2c(c1)N(CC(=O)NCc1ccco1)C(=O)CO2	PNC inhibitor inconclusive
CCn1nc(C)c(NS(=O)(=O)c2ccc(C)cc2)c1C	HTT aggregate inconclusive, PNC inhibitor -100
COc1ccc(-n2cnnc2SCC(=O)Nc2cc(S(=O)(=O)N3CCCCC3)ccc2C)cc1	none
CCOC(=O)c1ccc(-n2c(CN3CCOCC3)nc3ccc([N+](=O)[O-])cc3c2=O)cc1	ALDH1A1 block inconclusive (no result: HPGD block, PNC inhibitor)
O=C(O)C1CC=CCC1C(=O)Nc1cccc(F)c1 (stereo not given)	HTT aggregate inconclusive, ALDH1A1 block 28.2µM
Cc1ccc(C)c(-n2nnnc2SCC(=O)Nc2cccc(-c3nnc4n3CCCCC4)c2)c1	HTT aggregate inconclusive, ALDH1A1 block 7.1µM
COC1C(O)COC1/C=C/c1ccccc1 (stereo not given)	HTT cytoprotect inconclusive (no result: HPGD block, HTT aggregate, RGS12 GoLoco inh, PNC inhibitor)
CCOC(=O)c1sc(=S)n(C)c1NC(=O)c1ccccc1Cl	HPGD block 28µM, ALDH1A1 block 32µM
COc1ccc(S(=O)(=O)N(C)CC(=O)O)cc1C	none (no result: HTT aggregate, HTT cytoprotect, RGS12 GoLoco inh, PNC inhibitor)
CCCN(CC(=O)Nc1ccc(Cl)cc1Cl)C(=O)/C=C/c1ccco1	HTT aggregate inconclusive, ALDH1A1 block 0.224µM, PNC inhibitor inconclusive
O=C(CCc1ccccc1)NNC(=O)c1ccco1	HPGD block 28.2µM
O=C(CSc1nnc(NC2CCCCC2)s1)Nc1ccc2c(c1)C(=O)c1ccccc1C2=O	HTT aggregate inconclusive, ALDH1A1 block 13µM (no result: HPGD block, PNC inhibitor)
Cc1cc(NC(=O)CN2CCN(Cc3ccccc3)CC2)nc2c1c(=O)oc1ccccc12	ALDH1A1 block 3.5µM (no result: HPGD block, PNC inhibitor)
CCc1ccc(CN2CCC(CO)(CC3CCCCO3)CC2)o1 (stereo not given)	ALDH1A1 block 8.9µM (no result: HPGD block, PNC inhibitor)
Cc1cccc(NS(=O)(=O)c2ccc(Br)s2)n1	ALDH1A1 block inconclusive, PNC inhibitor inconclusive
O=S(=O)(c1ccccc1)N1CCC[C@@]2(CCN(c3ccccc3)C2)C1	ALDH1A1 block inconclusive (no result: HTT aggregate, PNC inhibitor)
O=C(OCC(=O)N1CCN(c2ccccc2)CC1)c1cccc(Cl)c1	PNC inhibitor inconclusive
CCN(CC)c1ccc2cc(C(N)=O)c(=N)oc2c1	none (no result: HPGD block, PNC inhibitor)
COc1ccc(NC(=O)CN2CCCCC2)cc1	none
CCCCOc1ccc(CNC(=S)N/N=C/c2ccc(OC)c(OC)c2)cc1	HPGD block 16µM
O=C(c1cncc(Br)c1)N1CCCc2ccccc21	none
COc1cc(OC)cc(C(=O)NC(=S)Nc2ccc3c4c(cccc24)CC3)c1	ALDH1A1 block 7.94µM
Clc1cc(Cl)cc(Cl)c1	none (no result: HTT aggregate, PNC inhibitor)
Cc1ccc(C)c(NC(=O)CN(C)C(=O)CCN2C(=O)c3ccccc3C2=O)c1	HTT aggregate 14µM, PNC inhibitor inconclusive (no result: HPGD block, RGS12 GoLoco inh)
CO[C@H]1/C=C/O[C@@]2(C)Oc3c(C)c(O)c4c(O)c(c(/C=N\N5CCN(C6CCCC6)CC5)c(O)c4c3C2=O)NC(=O)/C(C)=C\C=C\[C@H](C)[C@H](O)[C@@H](C)[C@@H](O)[C@@H](C)[C@H](OC(C)=O)[C@@H]1C	none (no result: HPGD block, RGS12 GoLoco inh, ALDH1A1 block, PNC inhibitor)
O=C(c1ccc(Cl)nc1)N1CCc2ccccc2C1	HPGD block 7.9µM, PNC inhibitor inconclusive
COC(=O)c1sccc1NC(=O)CN1CCN(c2ccc(F)cc2)CC1	PNC inhibitor inconclusive
CCOC(=O)C(C)(C)N(Cc1cccc(C)c1)S(=O)(=O)c1cccc([N+](=O)[O-])c1	ALDH1A1 block 18µM
c1ccc(CSc2ncnc3c2cnn3-c2ccccc2)cc1	HPGD block 25.1µM, ALDH1A1 block inconclusive
O=C(/C=C\c1ccccc1)c1ccccc1O	none (no result: HPGD block, HTT aggregate, RGS12 GoLoco inh, PNC inhibitor)
Cc1ccccc1NS(=O)(=O)c1cc(C(=O)N2CCc3ccccc3C2)ccc1C	PNC inhibitor inconclusive
Cc1ccc([C@@H](O)c2cnc(C)n2Cc2ccccc2)cc1	none (no result: HTT aggregate, PNC inhibitor)
CCOC(=O)C1CCN(C(=S)Nc2ccc(S(N)(=O)=O)cc2)CC1	HPGD block 28µM, ALDH1A1 block 15µM
CCNC(=O)Nc1nc2ccccc2s1	none (no result: HPGD block, PNC inhibitor)

High-throughput results: PubChem, National Center for Advancing Translational Sciences (NCATS)
